Values joined by “and” are separate entries in the source; they are usually repeats but may differ in a detail not shown here. Equal entries are not always repeated. This is part of a sample that, as a whole, favours compounds with a hit. Of some 79,000 tested, about 15% had one in any assay. Unmarked numbers belong to inactive results. Active and inactive are the calls of the source. Rule as the data show it: active = growth inhibition above about 70%; inactive = the rest.
Assay: NCI Yeast Anticancer Drug Screen. Data for the sgs1 mgt1 strain (AID 161);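 also: 0% = growth of cultures given vehicle only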
Conditions: S. cerevisiae sgs1 mgt1 strain, at 50.0 µM, active compounds read high
Summary of the method: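 Genetically altered yeast, compound exposure, growth inhibition relative to vehicle.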

SMILES	growth inhibition
NC1=NC2=C(CCCC2)C(c2cccs2)S1 (stereo not given)	75.7% (active)
CCC(C)(C)NCCCCCNc1cc(OC)cc2cccnc12	56.4%
C/C(=N\NC(=S)Nc1ccc([N+](=O)[O-])cc1)c1nc2ncccc2[nH]1	62.2%
COC(=O)c1ccc(SCC(=O)c2ccc([N+](=O)[O-])o2)cc1	79.3% (active)
CCCCCCCCCCCC(=O)OCCOP(=O)(OCC)OCC	96.5% (active)
COc1cccc2c1S(=O)(=O)C(c1ccccc1)=CC2=O	99.4% (active)
CC(C)(C)c1ccc(-n2c3nc(=O)n(-c4ccccc4C(F)(F)F)c(=O)c-3cc3ccccc32)cc1	61.1%
NC(=O)C1C(=O)c2cccc3c2C1(Br)C(Br)CCC3 (stereo not given)	99.5% (active)
COC(=O)/C(=C/C=C(c1ccccc1)c1ccccc1)N(C(C)=O)C(C)=O	99.6% (active)
Cc1ccc(C2COc3cc(O)c(O)cc3C2)cc1 (stereo not given)	99.5% (active)
COc1cc(C2=NCCO2)cc(OC)c1OC	-3.85%
CCOc1ccccc1C(=O)Oc1cccc(C)c1	5.55%
CC(=O)OC1=Cc2ccccc2C(c2ccccc2)c2ccccc21 (stereo not given)	16.5%
C#C[C@]1(OC(C)=O)CC[C@H]2[C@@H]3CCC4=CC(=O)CC[C@@H]4[C@H]3CC[C@@]21C	97.2% (active)
COc1ccc(CC2=CC(=O)C(=O)C=C2C)cc1	47%
S=c1[nH]c2ccc(Br)cc2c(=S)n1-c1ccccc1	89.5% (active)
CC1(C)OC2C(COC(c3ccccc3)(c3ccccc3)c3ccccc3)OC(n3cnc4c(N)ncnc43)C2O1 (stereo not given)	18.6%
O=[N+]([O-])c1cnc(F)c(Br)c1	99.2% (active)
C=C(C#N)C(=O)OCC(CC)CC.C=C(C#N)C(=O)OCC(CC)CC.CS(C)=O.CS(C)=O.Nc1c(N=Nc2ccc(-c3ccc(N=Nc4cc(S(=O)(=O)[O-])c5ccccc5c4N)cc3)cc2)cc(S(=O)(=O)[O-])c2ccccc12.[Pt+2]	96.5% (active)
CCCCCCCCCCS(=O)(=O)Nc1ccc(C(=O)NN)cc1	89.5% (active)
CC(=O)OCC(OC(C)=O)C(OC(C)=O)C(OC(C)=O)C(COC(C)=O)OC(C)=O (stereo not given)	3.45% and 10.6% and -10.8%
COC(=O)c1ccc(C)cc1CC1Cc2cc(C)ccc2C1=O (stereo not given)	73.9% (active)
COc1ccc(C2c3cc4c(cc3OC(N3CCOCC3)C2C)OCO4)c(OC)c1 (stereo not given)	80.8% (active)
C/C(=C/C(=O)N1c2ccccc2CC1c1c[nH]c2ccccc12)C(=O)O (stereo not given)	46.9%
OCC(O)C(O)C(O)C(O)C(SCc1ccccc1)SCc1ccccc1 (stereo not given)	6.25% and -7.1% and 8.7%
CCc1c(-c2ccccc2)c(CN2CCCCC2)c2ccccn12	88.2% (active)
Clc1ccc(CN2COc3c(ccc4cccnc34)C2)c(Cl)c1	99% (active)
Cc1[nH]c2ccccc2c1/C=C1/CCCCCCC1=O	96.5% (active)
CCOC(=O)c1ccc(NC(=O)O/N=C(/Cl)CC)cc1	80.1% (active)
COC1OC(COC(=O)c2ccccc2)CC1F (stereo not given)	94% (active)

Source: PubChem BioAssay (NCI)
